Measured values reported in PubChem BioAssay (NCI).
Several values for one entry are separate records, joined by “and”; a condition that tells them apart may be missing. Equal values may be shown once. About 79,000 compounds went through this panel and 15% of them were active in at least one assay; those are over-represented in the sample as a whole. No stated cut-off is given here; in the data, active means growth inhibition above about 70%; inactive means the rest.

How the values were obtained:
[1] = NCI Yeast Anticancer Drug Screen. Data for the rad50 strain (AID 155);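 further: 0% = growth of vehicle-only cultures of the same strain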; settings: S. cerevisiae rad50 strain growth inhibition, stronger effect = higher value; at 50.0 µM unless noted
Procedure, shortened: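 Yeast carrying a defined DNA repair defect were exposed to test compounds, and growth was compared with vehicle-treated controls to give percent inhibition.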

[2] = NCI Yeast Anticancer Drug Screen. Data for the mec2-1 strain (AID 157); settings: S. cerevisiae mec2-1 strain, stronger effect = higher value; at 50.0 µM unless noted
Procedure, shortened: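 Growth inhibition is read against vehicle-treated controls after compound exposure of the mec2-1 yeast strain, which is defective in DNA damage repair or cell cycle control.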

[3] = NCI Yeast Anticancer Drug Screen. Data for the sgs1 mgt1 strain (AID 161);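 further: 0% = growth of cultures given vehicle only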; settings: S. cerevisiae sgs1 mgt1 strain, stronger effect = higher value; at 50.0 µM unless noted
Procedure, shortened: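 Compounds are added to genetically altered yeast, and growth is compared with cultures given vehicle alone to give percent inhibition.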

[4] = NCI Yeast Anticancer Drug Screen. Data for the cln2 rad14 strain (AID 165);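 further: 0% = growth equal to vehicle treated cultures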; settings: S. cerevisiae cln2 rad14 strain, stronger effect = higher value; at 50.0 µM unless noted
Procedure, shortened: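 Growth inhibition, relative to vehicle-treated controls, is the read-out. The test organism is a yeast strain with defined genetic alterations, cln2 rad14.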

[5] = NCI Yeast Anticancer Drug Screen. Data for the bub3 strain (AID 167); settings: S. cerevisiae bub3 mutant strain, stronger effect = higher value; at 50.0 µM unless noted
Procedure, shortened: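 Compounds were applied to a genetically altered yeast strain carrying a cell-cycle control defect. Growth inhibition was scored against vehicle-treated controls.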

[6] = NCI Yeast Anticancer Drug Screen. Data for the mlh1 rad18 strain (AID 175); settings: S. cerevisiae mlh1 rad18 strain growth inhibition, stronger effect = higher value; at 50.0 µM unless noted
Procedure, shortened: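 Cells of a genetically altered yeast strain, deficient in DNA damage repair, were treated with compound. Their growth was then compared with that of vehicle-treated cultures to give inhibition.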

Measured: growth inhibition

COc1ccc(NC(=O)CC(=O)n2nc(-c3ccccc3)c(N=Nc3ccccc3C(=O)O)c2-c2ccccc2)cc1
inactive: [1] -28.8% | [2] -13.1% | [3] -2.05% | [4] 2.85% | [5] 2.25% | [6] -13.5%

O=C1CN(c2cccc(C(F)(F)F)c2)C(=O)CN1/N=C/c1cccnc1
inactive: [1] -28.4% | [2] -5.2% | [3] 10.8% | [4] -4.35% | [5] 27.9% | [6] -8.45%

CC(=O)Nc1ccc(S(=O)(=O)O)c(OC(C)=O)c1
inactive: [1] 20.8% | [2] -7.2% | [3] 9.85% | [4] -11.8% | [5] 7.35% | [6] 19.1%

COC1CN(C(C)(C)C)C1
inactive: [1] 2.65% | [2] 6.15% | [3] -1.2% | [4] 2.65% | [5] 6.6% | [6] 0.95%

COc1ccc([N+](=O)[O-])cc1N(C)C
inactive: [1] 19.1% | [2] 17.4% | [3] 13.6% | [4] 9% | [5] -14.2% | [6] 4.55%

COc1ccc(NC(=O)CC/C(CC(=O)c2ccco2)=N/NC(=O)C(N)=O)cc1
inactive: [1] -4% | [2] -10.4% | [3] -15.8% | [4] -7.15% | [5] -14.1% | [6] -18.1%

O=C(NC12CC3CC(CC(C3)C1)C2)C(=O)c1c[nH]c2ccc([N+](=O)[O-])cc12
inactive: [1] -17.4% | [2] -25.1% | [3] -50.6% | [4] -9.85% | [5] -15.1% | [6] -31.9%

COC1OC(CO)C(O)C(O)C1OS(=O)(=O)c1ccc(C)cc1 (centres undefined)
inactive: [1] 5.7% | [2] -3% | [3] -10.1% | [4] 1.75% | [5] -1.85% | [6] -13.2%

CC(C)(C)c1ccc(C(C)(C)C)c(N2C(=O)c3ccc4c5ccc6c7c(ccc(c8ccc(c3c48)C2=O)c75)C(=O)N(c2cc(C(C)(C)C)ccc2C(C)(C)C)C6=O)c1
inactive: [1] -15.2% | [2] -7.9% | [3] -4.25% | [4] -6.2% | [5] -11.9% | [6] -6.8%

CCCCCCCCCCCCCCCOc1ccc(OCCCCCCCCCCCC)cc1
inactive: [1] 37.8% | [2] -6.3% | [3] 16.4% | [4] -33% | [5] 4.25% | [6] 11.8%

CN(C(=O)Nc1ccccc1)c1ccc(O)cc1
inactive: [1] 19.4% | [2] -8.55% | [3] -16.4% | [4] -11.9% | [5] -11.9% | [6] 12.7%

Cc1cc(C)c([N+](=O)[O-])cc1N
inactive: [1] 20.9% | [2] 15.1% | [3] 26.6% | [4] 13.5% | [5] 22.8% | [6] 19.6%

O=C(O)CC(C(=O)O)C(Cc1ccccc1)c1ccccc1 (centres undefined)
inactive: [1] -10.2% and 22.4% | [2] -4.25% and 10.9% | [3] 0.35% and 10.1% | [4] -0.05% and 5.95% | [5] -1.6% and 10.1% | [6] -3.15% and -6.55%

CCOc1ccc(OCC)cc1
inactive: [1] 3.6% | [2] -0.65% | [3] -9.05% | [4] -29.3% | [5] -11.1% | [6] 4.65%

CC(=O)CC/C=C(\C)CC(C)C
inactive: [1] 17.4% | [2] 11.6% | [3] 2.85% | [4] 13.6% | [5] 9.8% | [6] 10.1%

CC(C)(C)NC(=O)Nc1ccc2ccccc2c1
inactive: [1] -7.7% | [2] 3.95% | [3] -8.2% | [4] -68.5% | [5] -24.1% | [6] -11.3%

C[N+]1(CCC(=O)c2ccccc2)CCOCC1
inactive: [1] 42% | [2] 9.85% | [3] 28.4% | [4] 20.8% | [5] 13.5% | [6] 19.9%

CCCCCCCC/C=C\CCCCCCCC(=O)NN
inactive: [1] -7.85% | [2] 0.15% | [3] -4.25% | [4] -76% | [5] -2.7% | [6] -12.8%

CC(C)(C)C(C(=O)O)C(=O)O
inactive: [1] 11.2% | [2] 8% | [3] 0.45% | [4] -7.4% | [5] 5.2% | [6] 13.6%
